Source: PubChem BioAssay (National Center for Advancing Translational Sciences (NCATS))
Shown are actives, neighbours in structure and some others; about 16% of the full set was active somewhere.
TDP1 inh: qHTS Assay for Inhibitors of Tyrosyl-DNA Phosphodiesterase (TDP1); Tyrosyl-DNA phosphodiesterase 1 (Homo sapiens), Q9NUW8; recombinant TDP1, AlphaScreen DNA substrate cleavage; Potency, µM (series often up to 130 µM), most hits filed as inhibitors; 350,000 tested, 0.28% active; AID 485290, 2010; note: nearly all actives have a fitted effect of over 40% in size
Target sequence (Q9NUW8 whole entry, looked up): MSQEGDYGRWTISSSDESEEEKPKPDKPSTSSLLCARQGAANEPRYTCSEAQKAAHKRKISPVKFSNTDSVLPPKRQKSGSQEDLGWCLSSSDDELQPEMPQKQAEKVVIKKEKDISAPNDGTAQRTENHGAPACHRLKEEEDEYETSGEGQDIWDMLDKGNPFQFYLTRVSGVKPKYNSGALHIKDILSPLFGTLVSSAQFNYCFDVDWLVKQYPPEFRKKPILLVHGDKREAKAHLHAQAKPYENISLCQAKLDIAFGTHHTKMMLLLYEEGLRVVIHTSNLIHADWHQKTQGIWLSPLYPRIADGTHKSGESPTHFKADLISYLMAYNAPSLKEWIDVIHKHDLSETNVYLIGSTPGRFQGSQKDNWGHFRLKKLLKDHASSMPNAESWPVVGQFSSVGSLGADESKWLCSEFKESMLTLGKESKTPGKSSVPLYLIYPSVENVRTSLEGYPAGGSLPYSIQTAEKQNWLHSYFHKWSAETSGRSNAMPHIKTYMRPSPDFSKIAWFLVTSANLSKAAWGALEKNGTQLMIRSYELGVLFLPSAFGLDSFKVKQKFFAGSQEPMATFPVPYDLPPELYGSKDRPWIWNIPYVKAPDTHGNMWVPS
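E. coli-derived human Tdp1, 1 nM final. Cpd preinc 15 min RT; substrate 15 nM final, 5 min RT; AS bead mix 10 ug/ml final, 10 min RT. Signal loss = tyrosine-FITC cleavage. No-enzyme wells = max signal.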
uPA generation: qHTS for Inhibitors of Cell Surface uPA Generation. cell surface uPA generation assay, qHTS. Potency, µM (highest dose often 38.3 µM), usual class: inhibitors. 330,000 tested, 0.31% active. AID 540303, 2011; active = well fitted inhibition curve with a large enough effect; inconclusive = small, poorly fitted or top-dose-only effect; inactive = no such curve, though single readings can be large or run the other way; tested in mouse RAW 264.7 cells; note: nearly all actives have a fitted effect of over 55% in size
DT40 TDP1 no CPT: qHTS for Inhibitors of human tyrosyl-DNA phosphodiesterase 1 (TDP1): qHTS in cells in absence of CPT. DT40 Tdp1-/- hTDP1 cells, no CPT, ATP luminescence, 48 h. AID 686978, 2013. 420,000 tested, 15% active. Potency, µM (doses to about 46.2 µM), usual class: inhibitors; note: nearly all actives have a fitted effect of over 55% in size
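Cells were dispensed at 400 per well, compounds added by pin tool, plates incubated ≥48 hr at 37 °C, then CellTiter-Glo added for 30 min at room temperature before luminescence reading. Line: DT40 Tdp1-/- complemented with hTDP1; camptothecin omitted.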
miR-21 reporter: qHTS Assay for Modulators of miRNAs and/orActivators of miR-21; Potency, µM (doses to about 38.3 µM), hits mostly activators; HeLa miR-21 FLuc reporter, luciferase, 48 h; 340,000 tested, under 10 active;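 note: miR-21 action dims this reporter so a rising signal means less miR-21 action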
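Luminescence from a firefly luciferase reporter carrying a miR-21 binding site downstream, stably expressed under a CMV promoter in HeLa cells that make miR-21 endogenously, reports miRNA modulation after 48 h compound exposure up to approximately 40uM final.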
DT40 TDP1 CPT: qHTS for Inhibitors of human tyrosyl-DNA phosphodiesterase 1 (TDP1): qHTS in cells in presence of CPT | chicken DT40 Tdp1-/-;hTDP1 cells + 20 nM CPT, ATP luminescence, 48 h | Potency, µM (titrated, usually from 46.2 µM), actives largely listed as inhibitors | 420,000 tested, 12% active; note: nearly all actives have a fitted effect of over 55% in size
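Chicken DT40 Tdp1-/- cells stably complemented with human TDP1 were seeded at 400 cells/well in medium containing 20 nM camptothecin, exposed to pin-transferred compounds, and grown at 37 °C for at least 48 hr. Viability was read as ATP luminescence.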
Hits are given with their value; . = inactive; ? = inconclusive; / = no result given. Unless noted, calls come from the whole dose curve; as a rule, active = well fitted curve in the direction sought with a large enough effect; inconclusive = small, poorly fitted or top-dose-only effect, or another doubt; inactive = no such curve, though single readings can be large; an effect the other way counts as inactive or inconclusive.

SMILES	TDP1 inh	uPA generation	DT40 TDP1 no CPT	miR-21 reporter	DT40 TDP1 CPT
O=C(NC1C=CS(=O)(=O)C1)c1sc2ccccc2c1Cl (stereo unspecified)	.	?	23.1µM	.	?
CCC(=O)NC(c1ccc(Br)o1)c1cc(Cl)c2cccnc2c1O (stereo unspecified)	.	/	/	/	/
O=C(Nc1ccccn1)c1sc2cc([N+](=O)[O-])ccc2c1Cl	.	.	?	.	23.1µM
Cc1c(O)c2c(c(C(=O)/C=C/c3ccccc3)c1O)OC(C)(C)C=C2	/	/	11µM	/	?
CC(C)C(=O)Nc1ccc2c(c1)C(=O)NC2=O	.	.	.	.	.
Cc1cccc(C)c1Nc1nnc(SCC(=O)Nc2cc(S(=O)(=O)N3CCCCC3)ccc2Cl)s1	.	.	21µM	.	?
CCOC(=O)c1ccc(NCCc2ccc(OC)c(OC)c2)c(N)c1	/	.	?	.	.
COc1ccc(-c2cc(C(=O)Nc3ccc(C)c(C)c3)no2)cc1	/	.	?	.	?
O=C(Nc1cccc(Cl)c1Cl)c1snnc1-c1ccccc1	.	.	?	.	.
CN(C)S(=O)(=O)c1ccc(C(=O)Nc2ccc(F)cc2F)cc1	.	.	.	.	.
CCc1ccc(-c2cc(C)no2)cc1S(=O)(=O)N1CCN(c2cccc(C)c2C)CC1	.	.	?	.	23.1µM
COc1ccccc1-c1nc(SCC(=O)Nc2ccc(C)c(C)c2)n[nH]1	.	/	23µM	.	23µM
COc1ccc(/C=c2\s/c(=C/C(=O)c3ccc(C)cc3)[nH]c2=O)cc1OC	.	.	18µM	.	?
Cc1noc(C)c1COc1cccc(C(=O)Nc2ccc(Br)cc2F)c1	.	.	6.5µM	/	8.2µM
COc1ccc(C(=O)NCc2ccc3c(c2)CCN3C(=O)c2ccc(C)cc2)cc1	.	/	?	.	?
CC(C)[C@H](NC(=O)c1ccco1)C(=O)OCC(=O)c1ccc(Br)s1	.	.	.	/	.
Cc1cc(C)cc(NC(=O)CN2CCc3cc4c(cc3C2C)OCCCO4)c1 (stereo unspecified)	.	.	?	.	?
O=C(CS(=O)c1ccc(F)cc1)N1CCOCC1 (stereo unspecified)	/	.	.	.	.
OC1CCN(c2cc(-c3ccccc3)nc3cc(-c4ccc(F)cc4)nn23)CC1	.	.	?	.	.
CCCC1S/C(=N/N=C/c2ccco2)NC1=O (stereo unspecified)	?	.	.	.	.
CCN(CC)CCn1c2c(c(SCC(=O)Nc3cccc4ccccc34)nc1=O)CCCC2	/	.	?	/	?
Cc1ccc(Sc2c(C)nn(C(=O)COc3ccccc3Br)c2C)cc1	/	/	.	.	.
CN(C(=O)CSc1nc2ccccc2n1CC(=O)N(C)C1CCCCC1)c1ccccc1	.	/	18µM	.	?
CC1c2cc3c(cc2CCN1C(=O)c1ccc(Br)cc1)OCCCO3 (stereo unspecified)	.	.	7.31µM	.	16.4µM
Cc1ccc(S(=O)(=O)N2CCCCC2)cc1NC(=O)c1cccs1	.	?	.	/	25.9µM
CCOC(=O)/C=C1\SCC(=O)N1CC(=O)NC12CC3CC(CC(C3)C1)C2	.	.	?	.	?
CNc1nc(-c2c(C)[nH]c3ccc(OC)cc23)cs1	/	.	?	.	.
COc1ccc(C2=CC(=O)C[C@H](c3ccc(Cl)cc3)C2)cc1	.	.	?	/	16µM
CN(CCCNC(=O)c1cc2c(=O)n(C)c3ccccc3c2s1)Cc1ccccc1	.	/	15µM	.	4.6µM
Cc1sc2ncnc(NCC3(N4CCOCC4)CCCCC3)c2c1C	.	.	23.1µM	.	20.6µM
